Compound activity (PubChem BioAssay)
MITF primary – inhibitors of human MITF. O75030. AlphaScreen MITF homodimerization, bead proximity signal. inhibition, % at 2.6 µM. 0.91% of 650,000 active. AID 1259374; in the data active = inhibition above about 50%
GPR151 activ – activates the human receptor GPR151; AID 1508602; 1% of 650,000 active; PathHunter beta-arrestin GPR151 cells, luminescence; activation, % at 11.2 µM; Q8TDV0; in the data active = activation above about 4.9%
TEAD-YAP block – TEAD-YAP interaction inhibition; HEK-TIYL cells, TEAD-Gal4/YAP UAS-luciferase luminescence; inhibition, % at 9.12 µM; 1.4% of 640,000 active; in the data active = inhibition above about 32%
FBW7 activator – activators of human E3 ligase FBW7. AID 1259310. AlphaScreen FBW7–phospho-cyclin E peptide binding, activator screen. normalized activity (activation), % at 26.1 µM. Q969H0. 0.13% of 650,000 active; in the data active = normalized activity above about 1.9%;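 also: purified mutant Fbw7 with reduced substrate affinity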
Target sequence (Q969H0 whole entry, looked up): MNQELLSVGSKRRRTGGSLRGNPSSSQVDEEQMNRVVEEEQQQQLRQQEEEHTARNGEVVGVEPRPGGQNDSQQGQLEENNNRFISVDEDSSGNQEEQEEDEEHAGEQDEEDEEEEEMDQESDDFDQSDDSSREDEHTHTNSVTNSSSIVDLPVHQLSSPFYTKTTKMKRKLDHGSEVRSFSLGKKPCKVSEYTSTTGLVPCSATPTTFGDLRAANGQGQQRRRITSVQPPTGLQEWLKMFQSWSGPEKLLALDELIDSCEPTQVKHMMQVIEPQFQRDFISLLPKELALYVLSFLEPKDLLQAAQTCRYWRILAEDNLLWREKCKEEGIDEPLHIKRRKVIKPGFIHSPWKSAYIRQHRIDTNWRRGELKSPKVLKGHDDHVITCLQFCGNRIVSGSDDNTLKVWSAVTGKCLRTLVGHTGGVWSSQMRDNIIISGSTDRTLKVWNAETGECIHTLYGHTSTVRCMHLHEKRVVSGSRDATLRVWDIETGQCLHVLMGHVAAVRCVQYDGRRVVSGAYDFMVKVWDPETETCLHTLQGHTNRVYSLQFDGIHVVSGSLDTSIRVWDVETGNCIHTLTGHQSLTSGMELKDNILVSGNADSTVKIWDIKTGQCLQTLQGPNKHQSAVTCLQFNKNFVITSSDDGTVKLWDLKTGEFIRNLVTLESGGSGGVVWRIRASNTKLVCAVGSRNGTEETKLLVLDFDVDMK
GPR151 conf act – human GPR151 activation, confirmation screen; activation, % at 11.2 µM; AID 1508609; 6,700 tested, under 10 active; GPR151 PathHunter beta-arrestin cells, luminescence, 90 min; % of EA-reagent control over plate median; shares compounds with GPR151 activ;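 active = mean percent activation across replicates above the confirmation screen cutoff of 4.91%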
GPR119 counter – GPR119 activation, counter-screen for GPR151 activators | shares compounds with GPR151 activ | GPR119 PathHunter beta-arrestin cells, luminescence, 90 min; 0 = compound-well median, 100 = enzyme-acceptor control | activation, % at 11.2 µM | 0.3% of 6,700 active | AID 1508611;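 active = mean percent activation in the counterscreen above 29.09%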;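 also: counterscreen on off-target GPR119 to flag nonselective hits from the GPR151 activator screen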
Large screens that a line does not name were inactive (follow-up assays come after a bar, where shown). An excerpt weighted towards active compounds, which were near 3.4% of everything screened.

COc1ccc(S(=O)(=O)Oc2ccc(C=C3C(=O)NC(=O)NC3=O)cc2)cc1	GPR151 activ 5.3 | GPR151 conf act inactive | GPR119 counter inactive
Cc1cc(C)nc(SCC(=O)NC(C)(C)C)n1	none
CC(=O)O/C1=C/SC2c3ccccc3C(=O)N2Cc2ccccc21 (centres undefined)	none
Cc1ccc2c(c1)cc(CN(Cc1cccs1)C(=O)NC1CCCCC1)c1nnnn12	none
CCCn1nnnc1SCC(=O)NNC(=O)c1ccco1	none
CCCCC1(CCCC)NC(=S)N(c2ccc(C)cc2)N1	GPR151 activ 11.4 | GPR151 conf act inactive | GPR119 counter inactive
CCOc1ccc(S(=O)(=O)NCc2ccccc2)c2ccccc12	none
S=C(NCc1ccccn1)Nc1cccc(Cl)c1	GPR151 activ 10.0 | GPR151 conf act inactive | GPR119 counter inactive
COc1ccc([N+](=O)[O-])cc1NC(=O)c1sc2ncnc(N3CCC(C)CC3)c2c1C	GPR151 activ 13 | GPR151 conf act inactive | GPR119 counter inactive
COc1ccc(NS(=O)(=O)c2ccc(F)cc2)c(OC)c1	none
Cc1ccc(-c2nc(NCc3ccccc3)c3ccccc3n2)cc1	none
c1cc(Nc2ccc(N3CCOCC3)cc2)nc(Nc2ccc(N3CCOCC3)cc2)n1	none
Cc1cc(C)cc(NS(=O)(=O)c2ccc(-c3cc(C)no3)cc2)c1	GPR151 activ 8.2, TEAD-YAP block 58 | GPR151 conf act inactive | GPR119 counter inactive
COc1cc(C#N)ccc1OCC(=O)NCC(F)(F)F	none
O=C1OC(c2ccc([N+](=O)[O-])cc2)=N/C1=C\c1ccccc1	none
CCOc1ccc(/C=N/NC(=O)c2ccccn2)cc1OC	GPR151 activ 6.8 | GPR151 conf act inactive | GPR119 counter inactive
COc1ccc(-c2c[n+](CC(=O)OC3CC(C)CCC3C(C)C)c3n2CCCCC3)cc1 (centres undefined)	GPR151 activ 5.3, TEAD-YAP block 86 | GPR151 conf act inactive | GPR119 counter inactive
CCCCC(c1nnnn1CCOC)N1CCN(c2ccccc2)CC1 (centres undefined)	GPR151 activ 5.1 | GPR151 conf act inactive | GPR119 counter inactive
O=C(Nc1noc2ccccc12)c1ccco1	none
Cc1ccc(C)c(N2CCN(Cc3nnnn3CCc3ccccc3)CC2)c1	none
COC(=O)c1ccc(C(=O)OC)c(NC(=O)c2cnn3c(C(F)(F)F)cc(-c4ccc(C)cc4)nc23)c1	none
COC(=O)NNC(=S)NCc1ccc(C)cc1	GPR151 activ 5.6 | GPR151 conf act inactive | GPR119 counter inactive
CCCC(=O)N1CCCC(c2nc(-c3cccc(OC)c3)no2)C1 (centres undefined)	none
CCOc1ccc(N=Cc2c(O)n(CC)c(=S)[nH]c2=O)cc1	GPR151 activ 6.0 | GPR151 conf act inactive | GPR119 counter inactive
COc1ccc(-n2nc(C(=O)NCCCN3CCCCCC3)c3ccccc3c2=O)c(OC)c1	none
CC(Sc1ncn(-c2ccccc2)n1)C(=O)Nc1ccccc1 (centres undefined)	GPR151 activ 5.9 | GPR151 conf act inactive | GPR119 counter inactive
CC(=O)NC1(c2ccccc2)CCN(C(=O)C2CC2)CC1	none
COc1cccc(OC)c1NC(=O)CC(Cc1ccc(Cl)cc1)C(=O)O (centres undefined)	GPR151 activ 5.0 | GPR151 conf act inactive | GPR119 counter inactive
Cc1ccccc1OC1=NS(=O)(=O)c2cc([N+](=O)[O-])ccc21	GPR151 activ 8.6 | GPR151 conf act inactive | GPR119 counter inactive
O=C(O)c1ccc(Cn2cnc3scc(-c4ccccc4)c3c2=O)cc1	GPR151 activ 5.2 | GPR151 conf act inactive | GPR119 counter inactive
CC1CN=C(N(C)C(=O)Nc2cccc(Cl)c2)S1 (centres undefined)	none
O=C(Nc1ccc(F)cc1F)N1CCc2ccccc2C1	none
O=C(O)CC(NC(=O)C12CC3CC(CC(C3)C1)C2)c1ccc(Cl)cc1 (centres undefined)	none
O=C(NC(c1ccccc1)c1ccsc1)C1CCN(S(=O)(=O)c2ccccc2)CC1 (centres undefined)	none
COc1ccc(CCNC(=O)c2sc3nc(C)nc(N4CCCCC4)c3c2C)cc1OC	GPR151 activ 24.6 | GPR151 conf act inactive | GPR119 counter inactive
O=C1CC(NCCCc2ccccc2)C(=O)N1c1ccc(Br)cc1 (centres undefined)	GPR151 activ 11 | GPR151 conf act inactive | GPR119 counter inactive
